Screening results from PubChem BioAssay.
Only some compounds are listed: those with a hit (about 19% of all), similar ones and a draw of the others.
DT40 TDP1 no CPT: qHTS for Inhibitors of human tyrosyl-DNA phosphodiesterase 1 (TDP1): qHTS in cells in absence of CPT. DT40 Tdp1-/- hTDP1 cells, no CPT, ATP luminescence, 48 h. Potency, µM (doses to about 46.2 µM), most hits filed as inhibitors. actives 15% (n = 420,000); also: nearly all actives have a fitted effect of over 55% in size
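Readout: luminescence from CellTiter-Glo after 30 min in the dark at RT. Cells: DT40 Tdp1-/- with stable hTDP1, 400/well. Exposure: compounds alone, ≥48 hr, 37 °C.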
HT1080-NT tox: kills 2HG-producing HT-1080-NT fibrosarcoma cells. HT-1080-NT fibrosarcoma viability, CellTiter-Glo ATP luminescence, 48 h. Potency, µM (top dose mostly 46.1 µM), most hits filed as cytotoxic. actives 1.6% (n = 360,000). AID 686970;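 also: NT is the 2HG producing partner of a matched IDH1 knockdown line; nearly all actives have a fitted effect of over 55% in size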
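Viability by CellTiter-Glo luminescence after 48 h compound exposure at 37C of HT-1080-NT cells (750/well, RPMI, 5% FBS). % activity scaled between DMSO wells and medium-only wells, then curve-fitted and categorized by curve class.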
IL1B secr inh: inhibitors of inflammasome signaling (IL-1 beta secretion); actives 4.7% (n = 360,000); THP-1 LPS/ATP IL-1B secretion, AlphaLISA, 16 h; hits give low values; activity change, % at 57.5 µM; AID 743279; in the data active = activity change below about -50%; inconclusive = mostly about -30% to -49%
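THP-1 cells pretreated 1 hr with compounds (up to 57.5 uM final), then stimulated with LPS (250 ng/mL final) plus ATP (1.25 mM final); secreted IL-1B measured by AlphaLISA after 16 hr, decreased signal indicating inhibition.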
HT1080 IDH1KD tx: kills HT-1080 cells with IDH1 knockdown. HT-1080 IDH1 knockdown viability, ATP luminescence, 48 h. Potency, µM (titrated, usually from 46.1 µM), most hits filed as cytotoxic. actives 2% (n = 360,000)
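Viability of IDH1-knockdown HT-1080 fibrosarcoma cells was assessed by CellTiter-Glo after 48 h at 37 °C with titrated compound; concentration-effect curves were classified by fit quality and response size.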
TDP1 cell CPT: growth inhibition of DT40 Tdp1-/-;hTDP1 cells with camptothecin (screen for TDP1 inhibitors) | chicken DT40 Tdp1-/-;hTDP1 cells + 20 nM CPT, ATP luminescence, 48 h | Potency, µM (titrated, usually from 46.2 µM), actives largely listed as inhibitors | actives 12% (n = 420,000); also: nearly all actives have a fitted effect of over 55% in size
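Cell growth measured by CellTiter-Glo luminescence after a minimum 48 h, 37 C compound exposure with 20 nM CPT in Tdp1-knockout DT40 cells stably expressing hTDP1, seeded 400/well; qHTS titration format.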
Of the large screens only hits and unclear results are named; the others gave an inactive call; ! = a repeat was not active. Unless noted, calls follow the shape of the dose curve; as a rule, active = well fitted curve in the direction sought with a large enough effect; inconclusive = small, poorly fitted or top-dose-only effect, or another doubt; inactive = no such curve, though single readings can be large; an effect the other way counts as inactive or inconclusive.

Cc1ccc(-c2csc(NC(=O)c3cccc([N+](=O)[O-])c3)n2)cc1	none
Cc1cc(C2=NNC(=NCCc3ccccc3)SC2)c(C)n1CC1CCCO1 (configuration not stated)	DT40 TDP1 no CPT inconclusive, HT1080-NT tox inconclusive, IL1B secr inh -77, TDP1 cell CPT 16µM
COc1cccc(C(NC(C)=O)c2nc(-c3cccc(C#N)c3)cs2)c1 (configuration not stated)	DT40 TDP1 no CPT inconclusive, IL1B secr inh -74, TDP1 cell CPT 29µM
CN1CCN(c2nc(-c3ccccc3O)nc3ccccc23)CC1	DT40 TDP1 no CPT inconclusive, TDP1 cell CPT inconclusive
CCCN(CC(=O)Nc1ccccc1C)C(=O)c1ccc(NC2CC2)c([N+](=O)[O-])c1	none
CC(=O)Nc1ccc(NC(=O)COC(=O)[C@@H]2CCCN2C(=O)c2cccs2)cc1	none
CCOC(=O)N1CCC(N(CCN(C)C)C(=S)Nc2ccc(Oc3ccccc3)cc2)CC1	IL1B secr inh -89
COC(=O)c1nn(Cc2ccccc2)c(=O)c2ccccc12	TDP1 cell CPT inconclusive
Cc1ccc(S(=O)(=O)N2CC3(O)CN(C(=O)OC(C)C)N(C(=O)OC(C)C)CC3(OC(=O)NC3CCCC3)C2)cc1 (configuration not stated)	DT40 TDP1 no CPT 23µM, TDP1 cell CPT inconclusive
O=C1C=CC(=O)N1c1ccc2ccccc2c1	DT40 TDP1 no CPT 5.2µM, TDP1 cell CPT 4.1µM
Cc1ccc(NC(=O)CCN2CCN(C/C=C/c3ccccc3)CC2)cc1	DT40 TDP1 no CPT inconclusive, IL1B secr inh inconclusive, TDP1 cell CPT inconclusive
CCC(C(=O)NCCCN1CCOCC1)n1c2ccccc2c2nc(=O)cc(C)n21 (configuration not stated)	none
Cc1ccc(-c2c[n+](Cc3ccc(Cl)c(Cl)c3)c3n2CCC3)cc1	DT40 TDP1 no CPT 0.52µM, HT1080-NT tox inconclusive, IL1B secr inh -79, HT1080 IDH1KD tx inconclusive, TDP1 cell CPT 0.58µM
NC(CCc1ccccc1)c1csc(NC(=O)NCC2CCCCC2)n1 (configuration not stated)	DT40 TDP1 no CPT 14.6µM, HT1080-NT tox 16.4µM, IL1B secr inh inconclusive, HT1080 IDH1KD tx inconclusive, TDP1 cell CPT 14.6µM
Cc1noc(C)c1C(=O)N1CCC2(CCCN(C(=O)Nc3cccc(F)c3)C2)CC1	none (no result: HT1080-NT tox, IL1B secr inh, HT1080 IDH1KD tx)
CCN1CCN(c2nc(-c3ccccn3)nc3ccccc23)CC1	DT40 TDP1 no CPT 21µM, HT1080-NT tox 8.9µM, HT1080 IDH1KD tx 10µM, TDP1 cell CPT inconclusive
CC1(C(=O)Nc2ccc3c(c2)OCCO3)CN(S(C)(=O)=O)CC(=O)N1CCc1c[nH]c2ccccc12 (configuration not stated)	none
Cc1ccc(NC(=O)Cn2c(=O)n(CCC(=O)N3CCc4ccccc4C3)c(=O)c3ccccc32)c(C)c1	DT40 TDP1 no CPT 23µM, TDP1 cell CPT 21µM (no result: HT1080-NT tox, IL1B secr inh, HT1080 IDH1KD tx)
Cc1ccc(CN2C(=O)CSCC2(C)C(=O)Nc2c(C)cccc2C)cc1 (configuration not stated)	none
Cc1ccc(CCNC(=O)c2coc3nc4ccccc4nc23)cc1	DT40 TDP1 no CPT 29µM, TDP1 cell CPT inconclusive
CC[C@]12c3[nH]c4cc(CCC(=O)N(C)C)ccc4c3CCN1C(=O)[C@@H](CC(=O)NC/C=C(\C)CCC=C(C)C)C[C@@H]2C(=O)N1CCN(C(=O)C2CC2)CC1	DT40 TDP1 no CPT 6.51µM, TDP1 cell CPT 8.2µM
CC(C)c1ccc(NC(=O)CSc2nc3ccccc3nc2N2CCCC2)cc1	DT40 TDP1 no CPT 13µM, TDP1 cell CPT 18.4µM
Cc1ccc(C(=O)C[n+]2cc(-c3ccc(C)cc3)n3c2CCCCC3)cc1	DT40 TDP1 no CPT 0.15µM, HT1080-NT tox 13µM, IL1B secr inh -96, HT1080 IDH1KD tx 18µM, TDP1 cell CPT 0.21µM
Cc1[nH]c2ccccc2c1C(O)c1ccncc1 (configuration not stated)	none
CCOC(=O)c1c(NC(=O)C2=C(C)NC(=S)NC2c2ccc(C)cc2)sc(C)c1C (configuration not stated)	DT40 TDP1 no CPT 13µM, HT1080-NT tox inconclusive, IL1B secr inh -76, TDP1 cell CPT inconclusive
O=C(O)CC1COc2ccccc2N1S(=O)(=O)c1ccc(Br)cc1 (configuration not stated)	none
CC(=O)Nc1ccc(C(=O)CSc2nnnn2C2CCCC2)cc1	none
N#CC1=C(N)N2C(=C(C#N)C1c1ccc(Br)cc1)Nc1ccccc12 (configuration not stated)	DT40 TDP1 no CPT 3.3µM, HT1080-NT tox inconclusive, IL1B secr inh inconclusive, HT1080 IDH1KD tx inconclusive, TDP1 cell CPT 6.5µM
O=C(Nc1ccc(F)cc1)C(c1cc2ccccc2o1)N1CCN(CC(=O)N2CCCC2)CC1 (configuration not stated)	TDP1 cell CPT inconclusive
